Inconclusive results are not listed. Values without a mark were called inactive. Calls come from the whole dose curve; as a rule, active = well fitted cell-killing curve with a large enough effect; inconclusive = small, poorly fitted or top-dose-only effect; inactive = flat fitted curve, though single readings scatter.
Assay: Cell Viability - LYMP2-018 (AID 985);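 note: compound exposure lasted 24 hr at 37 °C; plate controls were DMSO only for no effect and tetraoctylammonium bromide at 92 µM for full effect; nearly all actives have a fitted effect of over 50% in size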
Details: LYMP2-018 lymphoblastoid cells, viability (qHTS); series mostly up to 92.2 µM; activity change, negative = cytotoxicity: at the top concentration
Excerpt: NIH Chemical Genomics Center [NCGC]
NIH Molecular Libraries Screening Centers Network [MLSCN]
National Institutes of Environmental Health Sciences [NIEHS]
National Toxicology Program [NTP]
We have developed a 1536-well cell-based assay for quantitative high throughput screening (qHTS) against a number of cell lines to determine in vitro cytotoxicity of small molecules. This particular assay uses a human lymphoblastoid cell line (LYMP2-018) purchased from Coriell Institute for Medical Research.
NCGC Assay Protocol Summary:
The CellTiter-Glo luminescent cell viability assay (Promega) is a homogeneous method to measure the number of viable cells in culture. The end point readout of this assay is based on quantitation of intracellular ATP, an indicator of metabolic activity, using the luciferase reaction. Luciferase catalyzes the oxidation of beetle Luciferin to oxyluciferin and light in the presence of ATP. The luminescent signal is proportional to amount of ATP present.
Using the CellTiter-Glo luminescent cell viability assay, the amount of cellular ATP was measured in the lymphoblastoid cell line with complete culture medium following compound treatment for 24 hours. The assay was performed in opaque white Kalypsys 1536-well plates. In the screen, tetraoctylammonium bromide was used as positive control. Library compounds were measured for their ability to cause acute toxicity in the cell line, as reflected by a decrease in intracellular ATP levels, in a concentration-dependent manner. […] AC50 values were determined from concentration-response data modeled with the standard Hill equation.
qHTS protocol for CellTiter Glo lymphoblastoid cellular assay
[Step] [Parameter] [Value] [Description]
1. Reagent; 5 uL; 2500 lymphoblastoid cells/well
2. Time; 5 hr; 37 C incubation
4. Controls; 23 nL; Tetraoctylammonium bromide 6.4pM to 92 uM
5. Time; 24 hr; 37 C incubation
6. Reagent; 5 uL; CellTiter Glo reagent
7. Time; 30 min; Room Temperature
8. Detection; Luminescence; Viewlux plate reader
Keywords: cell viability, cytotoxicity, lymphoblastoid cell line, luminescence, NTPHTS, NTPHTS_NCGC, NIEHS, DSSTox, MLSMR, MLSCN, NIH Roadmap, qHTS, NCGC

| SMILES | activity change, negative = cytotoxicity |
| --- | --- |
| C=CCOC(=O)COCCC(C)C | -2.32% |
| CC/C=C/C#N | -9.37% |
| CCOCC(=O)O | 2.84% |
| Cc1ccc(N(C)C)cc1 | -16.3% |
| Cc1ccccc1C#N | -6.28% |
| CCOc1cc(OCC)c(C(C)=O)cc1OCC | -10.4% |
| Nc1ccccc1[N+](=O)[O-] | -20.5% |
| CCCCC(=O)N(C)C | 1.81% |
| S=C([S-])NCCNC(=S)[S-].[Zn+2] | -1.61% |
| CC/C(C)=N/O | -4.91% |
| BrC(Br)C(Br)Br | -11.8% |
| Cc1cccc2sc(N)nc12 | -8.16% |
| CC(C)C=O | -8.14% |
| NC(=O)NC(N)=O | -3.53% |
| Cc1nc2ccc(Cl)cc2[nH]1 | -1.2% |
| C1CCC2OC2C1 (stereo not given) | -15.8% |
| CC(C)CO | -4.57% |
| Cc1ccc([N+](=O)[O-])c(N)c1 | -7.67% |
| CCCCCCCCCCCCC1CO1 (stereo not given) | -6.59% |
| Cc1ccc(Cl)cc1N | -25.7% |

| SMILES | activity change, negative = cytotoxicity |
| --- | --- |
| O=C(O)c1ccc(CO)o1 | -16.4% |
| CCCCCCCCCCCCOCC1CO1 (stereo not given) | -13.2% |
| CCCCN(CCO)CCCC | -11.6% |
| Cc1ccc(C(=O)O)cc1 | -5.16% |
| O=C(O)c1cccc([N+](=O)[O-])c1 | -16.3% |
| Cc1cc(C)cc([N+](=O)[O-])c1 | -3.76% |
| CC(C)(O)C(=O)O | -5.99% |
| NC(=O)c1ccccc1[N+](=O)[O-] | 0.295% |
| c1ccc(Oc2ccccc2)cc1 | -4.48% |
| Cc1ccc2nc(-c3ccc(N)cc3)sc2c1S(=O)(=O)O | -19.3% |
| COc1cccc2sc(N)nc12 | -8.35% |
| CCOc1ccc(NC(C)=O)cc1N | -11.7% |
| COc1cccc(N)c1 | 4.45% |
| CC(=O)OC(C)C | 2.87% |
| CCC(C)(C)C(=O)O | -23.7% |
| CC(C)C(C)C | -9.91% |
| CCCCCCC=O | -10.8% |
| Cc1cc(C)cc(N)c1 | 5.13% |
| CC(=O)CCc1ccccc1 | 1.71% |
| CC/C=C1/OC(=O)c2ccccc21 | 0.27% |

— PubChem BioAssay (NCATS)
